# SW480 rerep = DNA re-replication induction in SW480 cells | SW480 DNA re-replication, Hoechst DNA content imaging, 48 h | Potency, µM (series often up to 46.1 µM), usual class: activators | 1.8% of 340,000 active | AID 624297; further: nearly all actives have a fitted effect of over 55% in size
#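 Per well, 250 cells were exposed to pinned compound for 48 hr. Nuclear DNA was visualised with Hoechst (40 min, 37 C) and total object intensity recorded by fluorescence scanning.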
# KB-3-1 cytotox = KB-3-1 parental cell cytotoxicity | Potency, µM (titrated, usually from 46.1 µM), hits mostly cytotoxic | 1.4% of 400,000 active | KB-3-1 viability, CellTiter-Glo ATP luminescence, 72 h; further: nearly all actives have a fitted effect of over 60% in size
#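 72 h, 37 °C compound treatment of KB-3-1 parental cells; CellTiter-Glo added, 10 min, luminescence read. Data corrected against DMSO-only plates and normalized before curve fitting.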
# PTAP TSG101 blk = blocks PTAP/TSG101 interaction to inhibit HIV-1 budding. Q99816. Fluorescence polarization, FITC-PTAP peptide / Tsg101 binding. Potency, µM (titrated, usually from 115 µM), usual class: inhibitors. 340,000 tested, under 10 active; active means well fitted inhibition curve with a large enough effect in the main read-out, with a control signal flat, not every such curve was filed as active; inconclusive means small, poorly fitted or top-dose-only effect, or effect the other way, or a change in a side signal; inactive means no such curve, though single readings can be large or run the other way
# Target sequence (Q99816 whole entry, looked up): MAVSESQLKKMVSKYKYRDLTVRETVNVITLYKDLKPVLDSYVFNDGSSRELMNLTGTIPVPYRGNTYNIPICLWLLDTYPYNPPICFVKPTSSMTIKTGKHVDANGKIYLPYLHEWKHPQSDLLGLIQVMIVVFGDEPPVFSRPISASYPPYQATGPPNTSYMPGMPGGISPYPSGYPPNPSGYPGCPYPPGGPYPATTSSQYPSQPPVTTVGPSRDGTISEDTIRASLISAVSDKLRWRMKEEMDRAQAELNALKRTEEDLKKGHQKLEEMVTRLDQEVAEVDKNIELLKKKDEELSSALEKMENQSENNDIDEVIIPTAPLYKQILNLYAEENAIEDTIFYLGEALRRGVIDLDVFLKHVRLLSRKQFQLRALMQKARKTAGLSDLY
#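 Fluorescence anisotropy tracks displacement of a FITC-tagged PTAP peptide (50 nM) from the Tsg101 binding domain (10 uM), following a 20 min room-temperature incubation at pH 7.5.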
# KB-V1 MDR tox = kills drug-selected multidrug resistant KB-V1 cells | KB-V1 MDR cells viability, CellTiter-Glo, 72 h | Potency, µM (doses to about 46.1 µM), most hits filed as cytotoxic | 3.4% of 400,000 active | AID 1347076; further: nearly all actives have a fitted effect of over 60% in size
#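 KB-V1, DMEM (no phenol red) + 10% FBS; cpd pin-transferred, titration series; 72 h, 37 degrees C; CellTiter-Glo, luminescence. Data normalized, curve-fit.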
# PINK1 expr mod = changes PINK1 expression; AID 624263; Potency, µM (series often up to 76.6 µM), hits mostly activators; PINK1 immunofluorescence, high-content cytometry, 24 h; 0.2% of 410,000 active; active means well fitted activation curve with a large enough effect; inconclusive means small, poorly fitted or top-dose-only effect; cell line not stated here; further: nearly all actives have a fitted effect of over 65% in size
#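 PINK1 protein, normally rapidly degraded, was detected by immunofluorescence after 24 hour compound treatment of a stable cell line. Titration data (5 concentrations) came from laser-scanning cytometry, with CCCP-treated wells as controls.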
# MCF10A rereplic = inducers of DNA re-replication in MCF 10A breast cells | MCF 10A DNA re-replication, Hoechst nuclear intensity, 48 h | Potency, µM (doses to about 46.1 µM), hits mostly activators | 2.9% of 350,000 active | AID 624296; further: nearly all actives have a fitted effect of over 50% in size
# Hits are given with their value; 0 = inactive; ? = inconclusive; - = no result given; [ ] = another dose, or the depositor's remark. Only some compounds are listed: those with a hit (about 6.8% of all), similar ones and a draw of the others. Unless noted, the call rests on the fitted dose curve; in most records, active means well fitted curve in the direction sought with a large enough effect; inconclusive means small, poorly fitted or top-dose-only effect, or another doubt; inactive means no such curve, though single readings can be large; an effect the other way counts as inactive or inconclusive.
SMILES,SW480 rerep,KB-3-1 cytotox,PTAP TSG101 blk,KB-V1 MDR tox,PINK1 expr mod,MCF10A rereplic
Cc1cc(OCC(=O)N(Cc2ccc(N(C)C)cc2)Cc2ccco2)cc(C)c1Cl,-,-,-,-,0,-
COc1cccc(/C=N/NC(=O)c2cccc([N+](=O)[O-])c2)c1OS(=O)(=O)c1ccccc1,0,0,0,10.3µM,0,0
O=C1NC(=O)C(c2ccc(Cl)cc2Cl)N1 (stereo not given),0,-,0,-,0,?
CCOc1ccccc1CNC(=O)C1CCN(Cc2cc3ccccc3n2Cc2ccccc2)CC1,-,0,-,0,0,-
COc1cccc(CNC(=O)c2cc3cc(C)ccc3n2C)c1,-,0,-,?,0,-
CCCCCCCCCC[n+]1ccc(/C=C/c2c[nH]c3ccccc23)cc1,-,5.2µM,-,?,-,-
CCCC(C(=O)NC1CCCC1)N(CC1CCCO1)C(=O)c1snc(C(N)=O)c1N (stereo not given),0,0,0,4.1µM,0,0
Cc1cc2nc(Sc3c([N+](=O)[O-])nc(C)n3Cc3ccccc3)[nH]c2cc1C,?,?,0,0,0,20.6µM
C=CC[C@@H](CC(=O)N(CCO)Cc1ccccc1)C(=O)N[C@@H](COC(=O)[C@@H](CC=C)Cc1ccc(F)cc1)Cc1c[nH]c2ccccc12,0,?,0,?,0,?
COc1ccccc1NC(=O)N(Cc1ccco1)Cc1cc2cc(C)cc(C)c2[nH]c1=O,?,?,0,18µM,0,?
CCCNC(=O)c1noc2c1CCc1cc(OC)ccc1-2,0,0,0,0,0,0
CCOC(=O)c1cc(-c2ccc(OC)cc2)n(CCC(=O)NC2CCC(C)CC2)c1C (stereo not given),-,-,-,-,0,-
Cc1cccc(CNC(=O)CN2C(=O)CCn3nc(-c4cn(C)c5ccccc45)cc32)c1,-,0,-,0,0,-
CN1CCN(CCOC2Cc3ccccc3Sc3ccc(Cl)cc32)CC1 (stereo not given),0,?,0,23µM,0,23µM
O=C(NCCC(=O)N1CCN(c2ccccc2O)CC1)c1ccc(Br)cc1,0,0,0,0,0,0
NC(=O)C1CCN(c2nnc(-c3ccc(Br)cc3)s2)CC1,-,0,-,0,-,-
CC1CCCN(CC(=O)Nc2ccc(S(=O)(=O)NC3CCCCC3)cc2)C1 (stereo not given),0,0,0,?,0,16µM
N#CCCn1c(=O)c(-c2ccc(F)cc2)nc2cnc(Oc3cccc(Cl)c3)nc21,-,-,-,-,0,-
CCCN1C(=O)c2ccccc2NC1c1cc(OC)c(OC)c(OC)c1 (stereo not given),0,0,0,0,0,0
Cc1cc(C)c2nc(C(F)(F)F)nc(NCCCN3CCOCC3)c2c1,?,?,0,3.7µM,0,?
Cc1cc(C2=NNC(=NC3CC3)SC2)c(C)n1-c1ccccc1,?,0,0,0,39.8µM,0
Cc1ccc(S(=O)(=O)Nc2ccc(N3CCOCC3)cc2)cc1,0,0,0,0,0,0
Cc1cnc(-n2ncc(C(=O)N(C)C3CCOC3)c2-c2cccs2)nc1-c1ccc(F)cc1 (stereo not given),-,-,-,-,0,-
COc1ccc(CCNC(=O)c2cc(C(=O)c3cc(Cl)ccc3O)cn(CCc3ccc(OC)cc3)c2=O)cc1,?,0,0,2.59µM,0,0
COc1ccc(-c2nn3c(=O)cc(CN4CCN(S(=O)(=O)c5ccc(C)cc5)CC4)nc3s2)cc1,-,0,-,0,0,-
SMILES,SW480 rerep,KB-3-1 cytotox,PTAP TSG101 blk,KB-V1 MDR tox,PINK1 expr mod,MCF10A rereplic
O=C(NC(=S)NC1CCS(=O)(=O)C1)c1ccccc1 (stereo not given),0,?,0,?,0,0
COc1cc(CNc2ccc(N3CCOCC3)cc2)cc(Br)c1OC,?,0,0,0,0,0
CCOC(=O)c1cc(-c2ccccc2)n(-c2cccc(C(=O)Nc3ccc(F)c(F)c3)c2)c1C,-,?,-,?,0,-
CC(=O)N(CCC(c1ccccc1)c1ccco1)Cc1cccs1 (stereo not given),0,?,0,21µM,0,0
COc1cc(-c2n[nH]c(=S)n2-c2cccc(C(F)(F)F)c2)cc(OC)c1OC,0,0,0,23.1µM,0,0
O=c1c2ccccc2nnn1CSc1ccc2c(c1)OCCO2,0,0,0,23.1µM,0,0
CCOC(=O)c1c(-c2ccc(C)cc2)csc1NC(=O)/C(C#N)=C/c1ccc(O)c(OC)c1,?,0,0,0,0,21µM
CN(C)c1ccc(C=NNC(=O)c2cccc3ccccc23)c(Cl)c1,18µM,5.2µM,0,3.7µM,0,0
O=S(=O)(NCC(Nc1ccccc1)c1ccccc1)c1ccc(Cl)cc1 (stereo not given),?,0,0,20.6µM,?,?
Cc1ccc(-n2cc(-c3ccccc3)c3c(N4CCCCC4)ncnc32)cc1,-,-,-,-,0,-
CC(C)Cn1c(N)c(C(=O)COC(=O)c2cc(-c3ccco3)nc3ccccc23)c(=O)n(C)c1=O,0[9.22 µM],0,0,0,?,0
CN(C)CCCOc1ccc2c(c1)Sc1ccccc1CC2=O,0,0,0,10µM,0,?
Cc1cc2oc(=O)cc(CN(C)Cc3ccccc3)c2cc1C(C)C,?,0,0,?,0,14.6µM
COc1ccccc1NS(=O)(=O)c1ccc(NN=C2CCCCC2)c([N+](=O)[O-])c1,0,0,0,16µM,0,0
CCCCCCCCCCCCCCCC(=O)Nc1ccn(C2OC(CO)C(O)C2O)c(=O)n1 (stereo not given),2.59µM,?,0,0,0,0
Cc1cc2c(c(/C=C/C(=O)c3ccccc3)c1)OC1(C=C2)Oc2ccccc2C(=O)N1C (stereo not given),3.66µM,16.4µM,0,?,0,5.62µM
NC(=O)CSc1nc2cc([N+](=O)[O-])ccc2n1-c1cccc(C(F)(F)F)c1,0,0,0,6.5µM,0,0
COc1ccc(N(CC(=O)Nc2cccc(C)c2C)S(=O)(=O)c2c(C)n[nH]c2C)cc1,0,0,0,18µM,0,0
CCc1ccc(CCC(=O)Nc2ncc(Cc3ccccc3Cl)s2)o1,4.61µM,?,0,0,0,1.64µM
Cc1c2cnn(CC(=O)NCC(C)c3ccccc3)c(=O)c2c(C)n1Cc1cccc(Cl)c1 (stereo not given),-,0,-,0,0,-
Cc1ccc(-n2ncc3c(N4CCN(c5ccccc5)CC4)ncnc32)c(C)c1,0,?,0,2.31µM,0,?
O=C(Nc1ccc2oc(=O)ccc2c1)c1ccc(-c2cccc(Cl)c2)o1,?,0,0,?,0,0
CCC(=O)Nc1c(S(=O)(=O)c2ccccc2)c2nc3ccccc3nc2n1C(C)c1ccccc1 (stereo not given),?,?,0,0,?,20.6µM
O=C(NC1CCCC1)c1ccc(CS(=O)(=O)Cc2ccccc2F)o1,?,0,0,0,0,?
COc1ccc(Cc2c(C)nn(-c3nc(C)c(C(=O)Nc4cccc(C(C)=O)c4)s3)c2C)cc1,-,-,-,-,0,-
CC(C)Cn1c2c(c(O)c(C(=O)Nc3ccc(F)cc3)c1=O)CCCC2,0,0,0,?,0,?
CCCSc1nnc2c(n1)OC(c1ccc(Br)s1)Nc1ccccc1-2 (stereo not given),-,0,-,0,0,-

# High-throughput results: PubChem, National Center for Advancing Translational Sciences (NCATS)
